Reference: PubChem BioAssay (NCI)
Several values for one entry are separate records, joined by “and”; a condition that tells them apart may be missing. Equal entries are not always repeated. About 83,000 compounds went through this panel and 20% of them were active in at least one assay; those are over-represented in the sample as a whole.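 How to read the values: 0–100, growth inhibition (40 = 60% inhibited); 0, no net growth; -100 to 0, cell death (-40 = 40% of starting cells died; -100 = all dead).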 Activity calls are given as the source filed them. The calls were made as follows: active = growth percent below 10; inactive = the rest.

Test system: MDA-MB-468 breast
Assay: NCI-60 one-dose screen, 48 h (100 = growth as untreated, 0 = no growth, -100 = all killed)
Conditions: 10 µM unless noted

SMILES | growth
O=C(Nc1ccc(Br)cc1)c1cc(Br)cc(Br)c1O | -23.3% (active)
Cn1cccc1C1CC(=O)N(CCC[Se]C#N)C1=O (stereo not drawn) | 13.6% (inactive)
OCCNC(Cc1ccccc1)c1ccc2c(c1)OCO2 (stereo not drawn) | 97.7% (inactive)
c1ccc(CCN2CCCCC2Cc2ccccc2)cc1 (stereo not drawn) | 103% (inactive)
CNC12C3C4C1C1C2C3C41C(=O)N[C@H](C(=O)N(C)[C@H](C[C@@H](OC(C)=O)c1nc(C(=O)N[C@@H](Cc2ccccc2)C[C@H](C)C(=O)OC)cs1)C(C)C)C1CC1 (stereo partly drawn) | -46.5% (active)
O=C(O)CC(Br)C(=O)CBr (stereo not drawn) | 105% (inactive)
O=C(N/N=C/c1ccc(N(CCCl)CCCl)cc1)c1cc(=O)[nH]c(=O)[nH]1 | -0.0833% (active)
COc1cc(C)c(-c2ccc(OC)c(=O)cc2C)c(OC)c1OC | 33.8% (inactive) and 77.1% (inactive)
COC(=O)[C@@H](C)C[C@H](Cc1ccccc1)NC(=O)c1csc([C@@H](C[C@H](C(C)C)N(C)C(=O)C2(NC(=O)[C@H]3CCCCN3C)CC2)OC(C)=O)n1 | -4.03% (active)
COC(=O)[C@@H](C)C[C@H](Cc1ccccc1)NC(=O)c1csc([C@@H](C[C@H](C(C)C)N(C)C(=O)[C@@H](NC(=O)[C@H]2CCCCN2C)C(C)C)OC(C)=O)n1 | -11.2% (active)
C/C=C/CC(C)C(O)[C@H](NC(=O)[C@@H]1CCCN1C(=O)C(C)(C)NC(=O)CCCCCCCCC)C(=O)N[C@@](C)(CC)C(=O)N[C@@H](CCC(N)=O)C(=O)N[C@H](CCC(N)=O)C(=O)NC(C)(C)C(=O)NC(C)(C)C(=O)N[C@@H](CCC(N)=O)C(=O)N[C@H](CC(C)C)C(=O)N[C@H](CO)CC(C)C (stereo partly drawn) | -53.4% (active) and 16.1% (inactive)
Cc1ccc(C(=O)C2CN(C)CCC2(O)c2ccc(C)cc2)cc1 (stereo not drawn) | 119% (inactive)
C/C(=C\c1ccn(-c2ccc(N)c(F)c2)n1)[C@@H]1C[C@@H]2O[C@]2(C)CCC[C@H](C)[C@H](O)[C@@H](C)C(=O)C(C)(C)[C@@H](O)CC(=O)O1 | 10.5% (inactive)
Nc1ccc(P(=O)(O)O)cc1 | 104% (inactive) and 92.6% (inactive)
CN=C(NN)NN | 112% (inactive)
CC(=O)N(C)C1=Nc2ccc(Cl)cc2C(c2ccccc2)=[N+]([O-])C1 | 111% (inactive)
O=C(Nc1ccncc1F)c1cn(CC2CC2)c2ccccc12 | 107% (inactive)

SMILES | growth
C[CH2][Sn]([Cl])([Cl])[CH2]C.Oc1ccccc1C=NCCN=Cc1ccccc1O | 103% (inactive)
CC(=O)O[C@H](C[C@H](C(C)C)N(C)C(=O)[C@@H](NC(=O)[C@H]1CCCCN1C)C(C)C)c1nc(C(=O)N[C@@H](Cc2ccccc2)C[C@H](C)C(=O)O)c(C(C)C)s1 | 19.8% (inactive)
C[N+]1(C)CCCC1c1cccnc1 (stereo not drawn) | 101% (inactive)
Nc1nc(N)c(-c2ccc(Cl)c(Cl)c2)c(/C=C/c2ccc(S(=O)(=O)F)cc2)n1 | 103% (inactive)
C[C@]12CC[C@H]3[C@@H](CC4SC(N)=NC45C/C(=N/NC(N)=O)CC[C@]35C)[C@@H]1CCC2=O (stereo partly drawn) | -46.2% (active)
CC(C)CCC1(CCCl)C(=O)NC(=O)NC1=O | 90.1% (inactive)
CCC(O)(CN)c1ccccc1 (stereo not drawn) | 101% (inactive)
CC/C(Cc1ccccc1)=C(\c1ccc(OCCN2CCCC2)cc1)c1ccc(OC(=O)NCc2ccccc2)cc1 | 14.8% (inactive)
C/C=C\C(=O)O[C@@H]1CC2O[C@@H]3C=C(C)C(=O)C[C@]3(C)[C@]1(C)[C@]21CO1 | -29.7% (active)
CN1C(=O)C(=Cc2cn(CCCCCCn3c4ccccc4c(=O)c4ccccc43)c3ccccc23)C(=O)N(C)C1=O | 81% (inactive)
CC(C)(C)N(Cc1ccccc1)N=O | 93.2% (inactive)
C=NCC#N | 105% (inactive) and 108% (inactive)
CC(=O)O[C@H](C[C@H](C(C)C)N(C)C(=O)[C@@H](NC(=O)[C@H]1CCCCN1C)C(C)C)c1cccc(C(=O)N[C@@H](Cc2ccccc2)C[C@H](C)C(=O)O)n1 | 20.9% (inactive)
CCCC(C)SP(=S)(SC(C)CCC)SC(C)CCC (stereo not drawn) | -25.4% (active)
Cc1cc[c-]cc1.Fc1c[c-]c(-c2ccccn2)c(F)c1.N#CCC[PH+](CCC#N)c1ccccc1.[Pt+2] | 37% (inactive)
CCC[CH2][Sn]([CH2]CCC)([CH2]CCC)[O]C(=O)c1ccc(Cl)cc1Cl | -80.7% (active)
